# Assay results from the supplement of paper PMC8728848.
# The entries come from a sample that favours the strongest signals as a whole.
# Legend:
# Assay in all cases: glycan array binding signal (z-score within array); higher = stronger binding
# Settings in all cases: glycan notation: IUPAC condensed, linker removed
# [1] = molecular target: Neu5Ac(a2-3)Gal(b1-4)[Fuc(a1-3)]GlcNAc(b1-6)[Gal(b1-3)]GalNAc
# Outline: (§1)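 The binding signal is a Z-score computed within each array and averaged over linkers. Arrays of the same protein sequence at different concentrations or buffers were also averaged together. Data originate from 3228 arrays in the Consortium for Functional Glycomics database, kept only where the protein sequence was available.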
# [2] = molecular target: Neu5Ac(a2-6)Gal(b1-4)GlcNAc(b1-2)Man(a1-3)[Gal(b1-4)GlcNAc(b1-2)Man(a1-6)]Man(b1-4)GlcNAc(b1-4)GlcNAc
# Outline: as §1
# [3] = molecular target: Neu5Ac(a2-6)GlcNAc(b1-4)GlcNAc
# Outline: as §1
# [4] = molecular target: Neu5Gc(a2-3)Gal(b1-3)[Fuc(a1-4)]GlcNAc
# Outline: as §1
binder,measurement,setting,value
"Protectin (Homo sapiens), P13987 (protein) MGIQGGSVLFGLLLVLAVFCHSGHSLQCYNCPNPTADCKTAVNCSSDFDACLITKAGLQVYNKCWKFEHCNFNDVTTRLRENELTYYCCKKDLCNFNEQLENGGTSLSEKTVLLLVTPFLAAAWSLHP",glycan array binding signal (z-score),[1],-0.153
same,glycan array binding signal (z-score),[2],-1.94
same,glycan array binding signal (z-score),[3],-0.361
same,glycan array binding signal (z-score),[4],0.087
